Molecules are shown by their SMILES. Screen size: about 110,000 compounds; about 1,400 (1.3%) were called active.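 The calls were made as follows: active = Z score or B-score, a plate-position-corrected score, falls beyond the plate's 99.7% confidence bounds, in either direction; inactive = both scores lie inside the 99.7% bounds.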 The list comes from a sample in which actives are over-represented; it also holds similar structures and randomly drawn compounds.

The target in this test is Sodium-dependent dopamine transporter (Homo sapiens) (UniProt Q01959). Kind of test: changed hDAT dopamine uptake under cocaine IC80, either direction, primary screen, cocaine antagonist project, cell-based, LLC-PK1 hDAT, [14C]-dopamine uptake, MLSMR (AID 449768).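 Also: scored against the spread of the other compound wells on the same plate.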 Particulars: LLC-PK1 hDAT cells, [14C]-dopamine uptake with cocaine IC80; at 10 µM; actives deviate in either direction.
Sequence of Sodium-dependent dopamine transporter (Homo sapiens) (Q01959 whole entry, looked up): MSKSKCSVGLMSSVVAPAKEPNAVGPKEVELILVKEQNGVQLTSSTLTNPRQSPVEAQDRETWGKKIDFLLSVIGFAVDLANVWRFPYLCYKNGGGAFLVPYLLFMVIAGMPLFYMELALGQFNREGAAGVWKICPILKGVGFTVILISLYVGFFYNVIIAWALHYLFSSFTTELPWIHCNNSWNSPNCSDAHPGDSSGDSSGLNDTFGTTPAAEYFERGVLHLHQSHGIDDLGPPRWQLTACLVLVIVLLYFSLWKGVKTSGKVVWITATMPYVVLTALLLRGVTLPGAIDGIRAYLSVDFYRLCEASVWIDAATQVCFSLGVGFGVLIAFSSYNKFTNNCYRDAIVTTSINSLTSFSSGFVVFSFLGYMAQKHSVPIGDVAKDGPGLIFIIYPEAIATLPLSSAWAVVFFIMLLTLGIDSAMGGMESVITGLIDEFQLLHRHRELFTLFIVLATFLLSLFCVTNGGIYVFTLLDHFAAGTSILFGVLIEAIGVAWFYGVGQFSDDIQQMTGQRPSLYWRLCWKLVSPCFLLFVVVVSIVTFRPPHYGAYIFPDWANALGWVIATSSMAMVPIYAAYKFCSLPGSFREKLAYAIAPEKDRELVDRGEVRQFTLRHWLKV
In the case of `CCOc1cc(C(=O)N2CCc3cc(OC)c(OC)cc3C2)ccc1OC(F)F`, the B-score is 0.798 (inactive).

Consider `CN1CCN(C(=O)C2=C[C@H](c3ccc4c(c3)OCO4)C[C@H](OCc3ccc(CO)cc3)O2)CC1`, for which the B-score was 0.0245 (inactive). The value for `O=C(Cn1cnc2c(nnn2Cc2ccc(F)cc2)c1=O)NCc1ccc2c(c1)OCO2` was -8.17 (active); that for `Cc1nc(SCC(=O)N2CCc3ccccc3C2)c2c(C)c(C)sc2n1` was 2.48 (inactive); that for `O=C(O)c1ccccc1NC(=S)NC(NC(=O)c1ccccc1[N+](=O)[O-])C(Cl)(Cl)Cl` (stereo unspecified) was -2.89 (active). The figure for `O=C(NCC1CC1)c1onc(CSc2ccccc2)c1C(=O)NCC1CC1` is 1.29 (inactive).

As for `COC(=O)c1ccc(C(NC(=O)OCc2ccccc2)/C(F)=C/[C@@H](C)C(=O)O)cc1` (stereo partly specified), the B-score was -0.297 (inactive). The value for `COC(=O)C1=C(C(=O)OC)[C@@H]2N(C)c3ccccc3[C@@]23C[C@@H](C(=O)OC)N(C(C)=O)C3=N1` was -0.544 (inactive); that for `O=C(NCc1ccccc1)C1=C[C@@H](c2ccccc2)C[C@@H](OCCCCO)O1` was 0.736 (inactive).

Regarding `Cc1ccc(-c2cc(=O)c3ccc(F)cc3[nH]2)cc1`, the B-score is 0.343 (inactive). The value for `Nc1nonc1-c1nc2ccccc2n1Cc1ccc(F)cc1` was -0.103 (inactive); that for `CC(=O)c1ccc(NC(=O)N[C@@H](Cc2ccccc2)C(=O)O)cc1` was 3.14 (active); that for `Nc1nonc1-c1nc2ccccc2n1CCC(=O)O` was 0.142 (inactive). In the case of `Cc1ccc(C(=O)Nc2ccccc2C(=O)NC2CCCCC2)cc1S(=O)(=O)N1CCOCC1`, the B-score was -0.00206 (inactive). The value for `COC(=O)CNC(=O)c1ccccc1[N+](=O)[O-]` was -0.561 (inactive); that for `CCO[C@@H]1OC(C(=O)NCc2nc3ccccc3[nH]2)=C[C@H](C2CCCCC2)[C@H]1CCCO` was 0.35 (inactive).

For the compound `O=C1NC[C@@H](Cc2ccc(O)cc2)N(CCc2cccc(F)c2)C1=O`, the B-score was 0.0299 (inactive).

On to `Oc1c(Cl)cc(Cl)c(Cl)c1Cc1c(O)c(Cl)cc(Cl)c1Cl`, for which the B-score was -5.94 (active).

`CS(=O)(=O)c1ccc2nc(NC(=O)C3CCCCC3)sc2c1`: the B-score is 2.38 (inactive). The figure for `CCOC(=O)c1cc2ccccc2nc1C` is 0.593 (inactive). The figure for `CCCC[C@@H]1CN=C(N)N1CCc1cccc(F)c1` is -0.00752 (inactive); for `O=C(CC(O)(C(F)(F)F)C(F)(F)F)Nc1ccc(Cl)c(Cl)c1` it is -6.33 (active). The value for `COC(C[C@@H](O)C[C@H](O)[C@H](C)OCc1ccccc1)OC` was 0.0993 (inactive); that for `CC(C)C[C@H](CO)Nc1nc(N(C)c2cccc(Cl)c2)c2ncn(C(C)C)c2n1` was 2.72 (active). In the case of `COC(=O)c1sc(NC(=O)c2ccc(OC)cc2OC)nc1C`, the B-score was -0.655 (inactive). The value for `c1ccc(-n2ncc3c(N4CCCC4)ncnc32)cc1` was 0.432 (inactive).

The values above are taken from PubChem BioAssay AID449768 (Vanderbilt High Throughput Screening Facility, 2010).
